Bioassay records from PubChem.
Hits are enriched below; roughly 3.5% of the tested compounds scored in any of these assays.
BoNT F protease: BoNT/F light chain protease inhibitors, primary screen, biochemical, flow cytometry, MLPCN library. inhibition, % at 10 µM. Botulinum neurotoxin type F light chain protease (Clostridium botulinum). 0.22% of 360,000 active. Multiplex microsphere protease cleavage assay; in the data active means inhibition above about 35%, passing the limit was not always enough; inconclusive means no clear call, values can overlap the other calls; further: plate controls were buffer without enzyme for full effect and enzyme alone for no effect
BoNT-A LC inh2: BoNT/A light chain protease inhibitors, primary screen, biochemical, flow cytometry, MLPCN library | inhibition, % at 10 µM | multiplex microsphere protease substrate cleavage | 0.17% of 360,000 active | AID 588499, 2011 | Botulinum neurotoxin type A light chain protease (Clostridium botulinum A str. ATCC 3502); further: plate controls were buffer without enzyme for full effect and enzyme alone for no effect
Bead autofluor: counter-screen for toxin protease inhibitors: compound fluorescence. 3.1% of 360,000 active. fluorescence intensity (no concentration beside the values). compound autofluorescence counterscreen, microsphere flow cytometry; hits give high values. AID 624483; in the data active means fluorescence intensity above about 16000; inconclusive means no clear call, values can overlap the other calls
Anthrax LF prot: Bacillus anthracis LF protease inhibitors, primary screen, biochemical, multiplex microsphere, MLPCN library; Lethal factor (Bacillus anthracis), P15917; multiplex microsphere protease cleavage assay; inhibition, % at 10 µM; 0.12% of 360,000 active; AID 588501, 2011; further: plate controls were buffer without enzyme for full effect and enzyme alone for no effect
* marks the source's active call; other numbers are inactive results; u = inconclusive. Unless noted, no stated cut-off is given here; in the data, active means inhibition above about 30%; inconclusive means no clear call, values can overlap the other calls; inactive means below that.

SMILES	BoNT F protease	BoNT-A LC inh2	Bead autofluor	Anthrax LF prot
O=C(c1ccc(-c2ccccc2)cc1)N1CCN(c2ccccc2)CC1	u	-0.6	4181	-0.2
CCOC(=O)N1CCN(C(=O)CN(C2CCCCC2)S(=O)(=O)c2ccc(F)cc2)CC1	13.0	1.5	9856	-5.0
CCOC(=O)N1CCN(S(=O)(=O)c2c(C)cc(C)cc2C)CC1	-14.3	-0.9	4601	0.8
COC(=O)[C@H](CCSC)NC(=O)NCCc1ccc(F)cc1	-2.2	-0.6	23311*	-2.4
O=C(CSc1nnnn1C1CCCCC1)N1CCOCC1	-1.7	0.2	2481	-0.9
O=C(CC1Nc2ccccc2NC1=O)Nc1cc(Cl)cc(Cl)c1 (centres undefined)	-7.9	-6.5	22648*	0.3
O=C(CCNS(=O)(=O)c1cccc2nsnc12)N1CC(=O)N(CCc2ccccc2)C(=O)C1	-6.8	u	21566*	-2.7
CCOC(=O)c1ccc(NC(=O)CSC2=NC(=O)C(CC)C(=O)N2)cc1 (centres undefined)	-2.0	0.3	16464*	-1.9
Cc1ccc(S(=O)(=O)N2CCOCC2)cc1NC(=O)COC(=O)CNC(=O)c1ccc(Cl)cc1Cl	-6.8	-0.6	6366	-1.4
Cc1cc(NS(=O)(=O)c2cc(Cl)sc2Cl)no1	-3.6	-2.9	3561	8.5
Cc1ccccc1-n1nc2c(c1NC(=O)c1c(-c3ccccc3Cl)noc1C)CS(=O)(=O)C2	-7.0	-2.5	16862*	-9.8
COc1ccc(C(=O)COC(=O)c2nc3nccc(C)n3n2)cc1F	-7.7	-4.7	6489	-0.2
CCCS(=O)(=O)Nc1cc(C(F)(F)F)ccc1OCCOC	0.8	-0.9	24565*	0.0
O=C(Nc1nnc([C@H]2C[C@H](O)[C@@H](CO)O2)s1)c1cccc(Oc2ccccc2)c1	-4.9	0.3	2874	-7.3
CCC1CCCCN1C(=O)Cn1c(=O)n(CCC(=O)NCc2ccco2)c(=O)c2sccc21 (centres undefined)	-3.7	0.0	10086	2.0
CC(C)(C)OC(=O)N[C@@H](Cc1ccccc1)c1nnc(SCC(=O)O)o1	-1.0	0.6	6783	11.9
CCOC(=O)C1=C(CC)OC(N)=C(C#N)C1c1cc(OC)ccc1OC (centres undefined)	-8.1	u	21578*	0.3
Cn1c(=O)n(Cc2ccccc2)c(=O)c2c1nc(NCC1CCCO1)n2Cc1ccccc1 (centres undefined)	-3.2	-0.8	24036*	-4.2
C=CCOc1c(CNc2ccc(C(=O)O)cc2)cccc1OC	-2.9	0.4	2150	-2.3
COc1ccc(C2(CNC(=O)/C=C/c3ccco3)CCCC2)cc1OC	2.7	4.7	19955*	2.4
CC(C)(C)C(=O)c1c(N)[nH]c(C(=O)c2ccccc2)c1-c1ccc(C(F)(F)F)cc1	-7.1	-0.5	4489	-0.2
CC(C)C(NC(=O)c1ccccc1)c1nnc(SCC(=O)NC2CCCC2)n1C (centres undefined)	-1.4	-1.1	3114	4.2
O=C(c1ccc(Br)s1)N1CCN(c2ncccn2)CC1	-0.4	1.9	23389*	1.5
COc1ccc(CNCCSc2nnnn2C)cc1OC	0.4	2.4	19838*	-0.3
O=C(O)c1cscc1-c1cccc2ccccc12	-1.1	-0.1	3384	-5.9
SMILES	BoNT F protease	BoNT-A LC inh2	Bead autofluor	Anthrax LF prot
Cc1nnc(SCc2ccc(F)cc2Cl)s1	-2.1	-0.4	19791*	0.1
CC(C(N)=O)N1C(=O)c2cccc3cccc1c23 (centres undefined)	-4.5	0.6	23424*	-0.6
O=C(CCC(=O)OCC(F)(F)C(F)F)Nc1ccc(F)cc1F	2.3	0.4	2481	-1.5
COCCNC(=O)C1CCCN(c2ncccn2)C1 (centres undefined)	-0.2	1.9	21959*	-2.2
O=C(CSc1nc2cc3ccccc3cc2[nH]1)Nc1ccc(F)cc1	1.1	u	23788*	-1.1
Cc1cccc(Nc2nc(N3CCCC3)nc(N3CCCC3)n2)c1	-0.4	1.4	22488*	-1.5
Cc1cc(F)ccc1C(O)c1ncc(-c2ccccc2F)[nH]1 (centres undefined)	-3.2	-0.4	3003	-10.7
CC(CNC(=O)C1CCCCC1C(=O)O)c1ccccc1 (centres undefined)	1.8	1.4	22629*	-2.6
Cc1nc2ccccc2cc1C(=O)N/N=C/c1ccco1	-7.7	-0.3	2561	-4.4
O=C(c1cccc(S(=O)(=O)Nc2ccc(F)cc2)c1)N1CCC1	-9.5	-0.8	3372	-12.8
